Records with an inconclusive call do not appear. Entries that show only a call come without a potency. The source made the active and inactive calls. Calls come from the whole dose curve; as a rule, active = well fitted curve in the direction sought with a large enough effect; inconclusive = small, poorly fitted or top-dose-only effect, or another doubt; inactive = no such curve, though single readings can be large; an effect the other way counts as inactive or inconclusive.
Experiments:
[1] = biological target: Aldehyde dehydrogenase, mitochondrial (Homo sapiens) (UniProt P05091); test: qHTS for Inhibitors of the Aldehyde Dehydrogenase Family (ALDH2) Primary screen (AID 2061308); note: nearly all actives have a fitted effect of over 55% in size
[2] = biological target: Retinaldehyde dehydrogenase 3 (Homo sapiens) (UniProt P47895); test: qHTS for Inhibitors of the Aldehyde Dehydrogenase Family (ALDH1A3) Primary screen (AID 2061315)

Compound | Potency [1] | Potency [2]
COc1cc(OC)cc(-c2nnc3n2N=C(c2cc(OC)ccc2OC)CS3)c1 | inactive | inactive
CCCCNc1nc(C)nc2c1nc(-c1ccccc1)n2CCCN1CCCCC1C (stereo not given) | inactive | inactive
COCc1nn2c(=O)cc(N3CCNCC3)nc2s1 | inactive | inactive
O=C(CNC(=O)c1ccccc1)OC(C(=O)Nc1cc([N+](=O)[O-])ccc1F)c1ccccc1 (stereo not given) | inactive | inactive
Fc1cc(Nc2nc(-c3ccncc3)nc3ccccc23)ccc1-c1ccncc1 | inactive | inactive
CC(=O)Nc1sc2c(c1-c1ccc3c(c1)OCCO3)CCNC2 | inactive | inactive
O=C1CCCC2=C1C(c1ccccc1Br)N=C(Nc1nc3ccccc3o1)N2 (stereo not given) | inactive | inactive
O=C(Nc1ccc2ccccc2c1)Nc1nnc(-c2ccc(O)cc2)s1 | inactive | inactive
Cc1cc(C)n2ncc(C(=O)Nc3ccncc3)c2n1 | inactive | inactive
O=C(Nc1nnc(-c2ccncc2)s1)Nc1cccc2ccccc12 | inactive | inactive
O=C(NC1CCCc2c1cnn2-c1ccc(F)cc1F)c1ccc(C2(C(F)(F)F)N=N2)cc1 (stereo not given) | inactive | inactive
COc1ccc(C[C@H](N)C(=O)N[C@@H]2[C@H](O)[C@H](n3cnc4c(N(C)C)ncnc43)O[C@@H]2CO)cc1 | inactive | inactive
Cc1cn(-c2cc(F)cc(NC(=O)c3ccc(C)c(Nc4nccc(-c5cccnc5)n4)c3)c2)cn1 | inactive | inactive
Nc1nc(NCC2CCC(CNS(=O)(=O)c3cccc4ccccc34)CC2)nc2ccccc12 (stereo not given) | inactive | inactive
COc1cccc(Cn2ncc3c4sc(SC)cc4n(C)c3c2=O)c1 | inactive | inactive
CCCn1c(C)nc2c(NCCN3CCOCC3)nc(C)nc21 | inactive | inactive
O=C(OCC#CCSc1nnc(-c2ccc3ccccc3c2)o1)c1ccc(OC(F)(F)F)cc1 | inactive | inactive
CS(=O)(=O)c1ccc(-c2csc(N3CCC(C(N)=O)CC3)n2)cc1 | inactive | inactive
C[C@H](C/C=C/C(C)(C)O)[C@H]1CC[C@@]2(C)[C@@H]3[C@@H](O[C@@H]4O[C@H](CO)[C@@H](O)[C@H](O)[C@H]4O)C=C4C(CC[C@H](O)C4(C)C)[C@]3(C=O)CC[C@]12C (stereo not given in full) | inactive | inactive
O=C(OCC#CCSc1nnc(-c2ccccc2F)o1)c1ccc(F)cc1 | inactive | inactive
Cc1cc(N[S+](=O)([O-])c2cc3c(cc2Cl)NC(=O)CO3)ccc1Br | inactive | inactive
Cc1cc(NC(=O)Nc2nnc(-c3ccncc3)s2)ccc1F | inactive | inactive

Compound | Potency [1] | Potency [2]
O=[S+]([O-])(Nc1ccccc1F)c1cccc(NC/C=C/c2ccccc2)c1 | inactive | inactive
Cc1cc(NS(=O)(=O)c2ccc3c(c2)CCC(=O)N3)ccc1Cl | inactive | inactive
COc1cc(F)c(S(=O)(=O)N2CCCN(S(=O)(=O)c3cccc(NC(C)=O)c3)CC2)c(F)c1 | inactive | inactive
CCCn1c(-c2ccc(F)cc2)nc2c(NCCCN(C)C)nc(C)nc21 | inactive | inactive
O=S(=O)(Nc1ccccc1)c1ccc(NCc2cccc(Cl)c2O)cc1 | inactive | inactive
CCCn1c(C)nc2c(NC(C)CN(C)C)nc(C)nc21 (stereo not given) | inactive | inactive
O=C(CNC(=O)c1ccc(Cl)c(C(F)(F)F)c1)OC(C(=O)Nc1cc(C(F)(F)F)ccc1Cl)c1ccccc1 (stereo not given) | inactive | inactive
Fc1cc(Nc2nc(-c3ccncc3)nc3ccccc23)ccc1C(F)(F)F | inactive | inactive
CCCCNc1nc(C)nc2c1nc(C)n2CCC | inactive | inactive
CC(C)n1nc(Cc2cccc3ccccc23)c2c(N)ncnc21 | inactive | inactive
COc1ccc(C2Nc3ccccc3C(=O)N2Cc2ccccn2)cc1COc1c(C)cccc1C (stereo not given) | inactive | inactive
CC(C)(C)OC(=O)NCC(=O)NNC(=O)c1nc2ccccc2[nH]1 | inactive | inactive
COc1cc(-c2ccc3ncnc(N(C)Cc4csc(C)n4)c3c2)cc(OC)c1OC | inactive | inactive
Cc1cc(C)nc(NC(=S)N2CCN(c3nccs3)CC2)c1 | inactive | inactive
O=C(Nc1ccc(-c2nc3ccccc3[nH]2)cc1)c1ccc2c(c1)OCCO2 | inactive | inactive
O=C(Nc1ccc2sccc2c1)Nc1nnc(-c2ccncc2)s1 | inactive | inactive
Cc1ccc(OCCn2c(CCNC(=O)C3CCNCC3)nc3ccccc32)cc1 | inactive | inactive
Cc1ccc(S(=O)(=O)Nc2cnccc2C(=O)Nc2nc(-c3cc4ccccc4o3)cs2)cc1 | inactive | inactive
c1nc(NCCCN2CCCCC2)c2cc(-c3ccc4c(c3)OCO4)ccc2n1 | inactive | inactive
N#Cc1ncc(C(=O)OCC(=O)NC2C3CC4CC(C3)CC2C4)cn1 (stereo not given) | inactive | inactive
COc1cccc(C2c3c(ncn(-c4ccc(C)cc4)c3=N)Oc3ccc4ccccc4c32)c1 (stereo not given) | inactive | inactive
Cc1cc(C)nc(NC(=S)N2CCN(c3ccc(S(C)(=O)=O)cc3F)CC2)c1 | inactive | inactive

Compound | Potency [1] | Potency [2]
O=C(Cc1nnc(CNC(=O)c2ccccc2)s1)Nc1ccc(C(F)(F)F)cc1Cl | inactive | inactive
CCn1c(-c2nonc2N)nc2c(C#CCO)ncc(OCCCN)c21 | inactive | inactive
O=C1CCCC2=C1C1(CCCC1)N=C(Nc1nc3cc(Br)ccc3o1)N2 | inactive | inactive
Cc1nc(C)c(-c2ccc3ncnc(NCCc4cnc[nH]4)c3c2)s1 | inactive | inactive
CC1CN(c2cc3c(cc2F)c(=O)c(C(=O)O)cn3-c2ccc(F)cc2F)CCN1 (stereo not given) | inactive | inactive
c1nc(N2CCOCC2)c2cc(-c3ccc4c(c3)OCO4)ccc2n1 | inactive | inactive
O=C(O)c1ccc2c(c1)C(=O)N([C@H](Cc1ccc(O)c(O)c1)C(=O)O)C2=O | inactive | inactive
CCCCN(C)C(=O)Cn1nc(-c2ccc(C(F)(F)F)cc2)ccc1=O | inactive | inactive
Cc1cccc(-n2cnc3cc(C(=O)N4CCCC(C(C)C)C4)ccc32)c1 (stereo not given) | inactive | inactive
CCOc1ccccc1-c1nnc2n1N=C(c1ccccc1OC)CS2 | inactive | inactive
Cc1ccc(OCCn2c(CCNC(=O)c3ccc(Br)cc3)nc3ccccc32)cc1 | inactive | inactive
Cn1c2cc(S(C)(=O)=O)sc2c2cnn(Cc3ccccc3F)c(=O)c21 | inactive | inactive
CC(O)c1cc2c(s1)c1cnn(Cc3ccccc3F)c(=O)c1n2C (stereo not given) | inactive | inactive
COc1ccc(CNC(=O)c2nc(S(=O)(=O)Cc3ccccc3)ncc2Cl)cc1 | inactive | inactive
O=C(Nc1ccccc1)Nc1nc(Nc2cc(F)cc(F)c2)nc(NC2CCCC2)n1 | inactive | inactive
Cc1ccc(C)c(-c2cc(C(F)(F)F)nn2-c2ccc(S(N)(=O)=O)cc2)c1 | inactive | inactive
COc1ccc(C(=O)N(Cc2ccccc2)Cc2ccccc2)cc1COc1ccc(NC(C)=O)cc1 | inactive | inactive
CC1=C(C(=O)Nc2nnc(-c3ccccc3)s2)C(c2nn(C)cc2Cl)N=C(Nc2nc3ccccc3o2)N1 (stereo not given) | inactive | inactive
O=S(=O)(NCCCNS(=O)(=O)c1c(F)cccc1F)c1ccc2c(c1)OCCO2 | inactive | inactive
O=S(=O)(c1ccccc1)N1CCN(S(=O)(=O)c2ccc3c(c2)OCCO3)CC1 | inactive | inactive
O=S(=O)(Nc1cccc2cccnc12)c1ccccc1 | inactive | inactive
Cc1ccccc1-c1nc(NCc2ccc(-c3cccnc3)cc2)c2ccccc2n1 | inactive | inactive

Compound | Potency [1] | Potency [2]
Cc1ccc(C(=O)NC(c2ccco2)c2cc(Cl)c3cccnc3c2O)cc1 (stereo not given) | inactive | inactive
C/C=C/c1ccc(O[C@@H]2O[C@H](CO)[C@@H](O)[C@H](O)[C@H]2O)c(OC)c1 | inactive | inactive
CN(C)CC1CCN(C2CCN(C(=O)c3cccc(-c4cc(O)c5ncccc5c4)c3)CC2)CC1 | inactive | inactive
O=[S+]([O-])(Nc1ccc(N2CCNCC2)cc1)c1ccc(NCc2cccc(Cl)c2O)cc1 | inactive | inactive
CNc1cc2c(cc1S(=O)(=O)Nc1ccc(C)c(C)c1)CCC(=O)N2 | inactive | inactive
CN(C)c1ccc(C2N=C(Nc3nc4ccccc4o3)NC3=C2C(=O)CCC3)cc1 (stereo not given) | inactive | inactive
COc1ccc(OC)c(C(=O)Nc2nc(-c3ccccc3)cs2)c1 | inactive | inactive
CC(C)N1Cc2ccc(Nc3nn4c(=O)c5ccccc5nc4s3)cc2C1 | inactive | inactive
COc1ccc([S+](=O)([O-])N2CCN([S+](=O)([O-])c3ccc4c(c3)OCCO4)CC2)c(OC)c1 | inactive | inactive
Cc1ccc(OCCn2c(CCN[S+](=O)([O-])C3CCCCC3)nc3ccccc32)cc1 | inactive | inactive
Cc1cc2c(s1)c1cnn(Cc3ccc(F)c(F)c3)c(=O)c1n2C | inactive | inactive
C[C@H]1CN(S(=O)(=O)c2c(F)cccc2F)CCN1S(=O)(=O)c1ccc2c(c1)OCCO2 | inactive | inactive
CCOc1ccc(C(=O)Oc2ccc(-c3nc4ccccc4[nH]3)cc2)cc1Cl | inactive | inactive
O=C(NCCc1ccc(OCC(F)(F)F)c(OCC(F)(F)F)c1)c1cc2sccc2n1Cc1ccccc1 | inactive | inactive
CC1=CC2/C=C(\C)CCC(O)C/C=C/C(=O)OC23C(=O)NC(CC(C)C)C3C1C (stereo not given) | inactive | inactive
Cc1nc(NC2CCCCC2)c2nc(-c3ccccc3)n(CCCN3CCCCC3C)c2n1 (stereo not given) | inactive | inactive
Cc1cccc(CNc2ncnc3ccc(-c4ccoc4)cc23)c1 | inactive | inactive
Cc1cc(-c2ccccc2)nc2c(C(=O)Nc3ccc4c(c3)CCC4)cnn12 | inactive | inactive
COc1cccc(CN2C(=O)c3ccccc3NC2c2ccc(OC)c(COc3c(C)cc(NC(C)=O)cc3C)c2)c1 (stereo not given) | inactive | inactive
